Hits are enriched below; roughly 2.4% of the tested compounds scored in any of these assays.
GCN5L2 inh: inhibitors of human GCN5L2 histone acetyltransferase. 0.21% of 390,000 active. GCN5L2 HAT assay, ThioGlo1 CoA-SH fluorescence. Potency, µM (top dose mostly 58.9 µM), without a hit: at the top dose activity change, negative = inhibition, actives largely listed as inhibitors. AID 504327; further: on the % scale 0 is the no-effect control and ±100 the full control effect
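Enzyme at 20nM final was mixed with library compounds for 15 min at room temperature. Peptide H3(1-25) at 75uM, acetyl-CoA at 70uM and ThioGlo1 at 50uM were then added. Plates were read immediately and after 20 min (Ex340nm/Em540nm).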
GLS inhibitor: inhibitors of human glutaminase (GLS). Potency, µM (doses to about 45.5 µM), for inactives: top-dose activity change, negative = inhibition, most hits filed as inhibitors. O94925. 0.21% of 410,000 active. GLS enzymatic activity, qHTS titration; further: on the % scale 0 is the no-effect control and ±100 the full control effect
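Coupled fluorescence readout: glutamate oxidase/HRP/Amplex Red detect glutamate formed by hKGA from L-glutamine (1 mM solution added). Buffer 45 mM KH2PO4 pH 8.2, 0.02% Tween-20; reads at t0 and 30 min RT.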
Pol eta inh: blocks human DNA polymerase eta activity | Q9Y253 | recombinant Pol eta, fluorescent DNA replication assay | Potency, µM (doses to about 114 µM), without a hit: at the highest dose activity change, negative = inhibition, most hits filed as inhibitors | 1.2% of 390,000 active | AID 588591; further: on the % scale 0 is the no-effect control and ±100 the full control effect
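Fluorescent replication assay: 50 nM final substrate added after a 15 min room-temperature compound preincubation with 10 nM enzyme. Signal taken at 0 min and again at 10 min.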
Pol iota inh: blocks human DNA polymerase iota activity; Q9UNA4; Pol iota fluorescent replication assay, 10 min; Potency, µM (titrated, usually from 115 µM), without a hit: at the highest dose activity, negative = inhibition, actives largely listed as inhibitors; 1% of 390,000 active
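Fluorescent replication assay read twice, at 0 min and 10 min after adding 50 nM (final) substrate. Enzyme (10 nM) and compounds were first incubated 15 min at room temperature; enzyme-free buffer wells were negative controls.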
POLB inh: inhibitors of human DNA polymerase beta. P06746. Pol beta primer extension/strand displacement, fluorescence kinetic. Potency, µM (doses to about 114 µM), for inactives: at the top dose activity change, negative = inhibition, actives largely listed as inhibitors. 1.3% of 340,000 active; further: on the % scale 0 is the no-effect control and ±100 the full control effect
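Homogeneous kinetic assay of primer extension and strand displacement by 10 nM Pol beta, preincubated 15 min at room temperature with compound before 50 nM substrate (final) was added. Read at 0 and 10 min; four-parameter Hill fit.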
POLK inh: inhibitors of human DNA polymerase kappa | Q9UBT6 | purified Pol kappa, fluorescent DNA synthesis assay, 10 min | Potency, µM (doses to about 107 µM), for the others: top-dose activity, negative = inhibition, hits mostly inhibitors | 0.53% of 400,000 active | AID 588579; further: on the % scale 0 is the no-effect control and ±100 the full control effect
Target sequence (Q9UBT6 whole entry, looked up): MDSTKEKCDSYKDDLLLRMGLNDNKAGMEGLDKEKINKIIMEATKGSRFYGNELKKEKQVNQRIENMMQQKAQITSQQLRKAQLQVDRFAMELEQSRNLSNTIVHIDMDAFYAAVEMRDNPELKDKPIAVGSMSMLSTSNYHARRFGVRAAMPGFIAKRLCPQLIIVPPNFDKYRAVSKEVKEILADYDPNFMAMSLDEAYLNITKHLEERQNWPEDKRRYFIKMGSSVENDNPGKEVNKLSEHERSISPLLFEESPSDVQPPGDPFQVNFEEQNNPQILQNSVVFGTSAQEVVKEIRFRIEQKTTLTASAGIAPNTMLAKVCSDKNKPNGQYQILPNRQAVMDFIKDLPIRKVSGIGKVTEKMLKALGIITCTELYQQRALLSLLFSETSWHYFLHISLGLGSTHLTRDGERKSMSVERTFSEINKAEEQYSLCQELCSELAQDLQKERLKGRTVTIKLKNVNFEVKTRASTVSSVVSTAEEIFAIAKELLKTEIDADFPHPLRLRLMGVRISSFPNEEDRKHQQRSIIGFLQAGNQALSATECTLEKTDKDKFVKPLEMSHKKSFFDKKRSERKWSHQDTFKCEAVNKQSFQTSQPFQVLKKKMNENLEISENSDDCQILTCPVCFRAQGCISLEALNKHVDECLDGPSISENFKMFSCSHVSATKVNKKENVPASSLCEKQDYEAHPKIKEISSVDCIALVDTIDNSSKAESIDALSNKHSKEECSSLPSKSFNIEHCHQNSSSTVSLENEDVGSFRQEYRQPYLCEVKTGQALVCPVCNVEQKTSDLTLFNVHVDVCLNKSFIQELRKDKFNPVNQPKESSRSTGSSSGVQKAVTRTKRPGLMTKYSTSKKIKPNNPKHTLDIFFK
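First, compounds were pin-transferred onto 10 nM Pol kappa. After 15 min at room temperature, substrate was added to 50 nM final. Fluorescence was then measured kinetically at 0 and 10 min.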
An asterisk follows results filed as active; ? = inconclusive; . = no result shown; ! = repeats disagree; [ ] = remark or other dose. The call rests on the fitted dose curve; in most records, active means well fitted inhibition curve with a large enough effect; inconclusive means small, poorly fitted or top-dose-only effect, or another doubt; inactive means no such curve, though single readings can be large or run the other way. Potency means the concentration at half of the fitted maximal effect.

SMILES | GCN5L2 inh | GLS inhibitor | Pol eta inh | Pol iota inh | POLB inh | POLK inh
Cc1nc2c(c(C)nn2C(C)(C)C)c(C)c1CCC(=O)Nc1ccc(Br)cc1Br | -2.3% | -4.5% | -31.0% | 23.0% | 5.7% | -1.1%
Nc1nc(=S)n(-c2ccccc2)[nH]1 | ? | -16.3% | -17.0% | 113.4% | 0.5% | 2.1%
O=C(COC(=O)c1cc(-c2ccc(Cl)s2)nc2ccccc12)NCc1ccco1 | -27.1% | -3.9% | 20µM* | ? | 1.4% | -10.1%
Oc1ccc(N=C/C=C/c2cccc(Br)c2)cc1-c1nc2ccccc2s1 | -5.5% | 14.1µM* | ? | 10µM* | 12.6µM* | -38.5%
COc1ccc(NC(=O)c2cc(-c3ccco3)nc3ccccc23)cc1 | . | 32.0% | -13.0% | ? | . | -16.0%
Cc1nn(-c2ccccc2)c(Cl)c1/C=N/Nc1ccc(Cl)c(C(=O)O)c1 | -7.2% | 15.8µM* | 5.6% | 76.6% | 29.0% | -24.2%
C=CC(=O)Oc1ccc(N2Cc3ccccc3C2=O)cc1 | . | 15.8% | 31.6µM* | 39.8µM* | . | -38.0%
Cc1nn2c(=O)cc(COC(=O)c3ccco3)nc2s1 | 2.2% | 1.3% | -18.1% | 18.4% | -0.4% | -3.9%
CCOC(=O)c1cnn(-c2nc(SC)nc3sc4c(c23)CCC4)c1N | -25.0% | 4.8% | ? | ? | 10µM* | -15.1%
Cc1cccc(NC(=O)CNC(=O)Cn2ncc(Cl)c(Cl)c2=O)c1C | -25.1% | 1.7% | 3.98µM* | 15.8µM* | . | ?
O=C(CBr)c1ccc(Oc2ccc(C(=O)C[n+]3ccccc3Cl)cc2)cc1 | . | . | . | ? | . | -7.4%
O=Cc1ccccc1C=O | ? | 33.4% | . | . | . | 23.8µM*
CCOc1ccc(S(=O)(=O)N(CC(=O)N/N=C/c2ccc(-c3ccc([N+](=O)[O-])cc3)o2)c2ccccc2)cc1 | ? | -18.8% | 3.16µM* | ? | 7.08µM* | ?
Cc1cccc(NC(=O)C(=O)NCCc2csc(-c3ccc(F)cc3)n2)c1C | -1.7% | -13.4% | -7.2% | 15.8% | -16.7% | -8.5%[60.1 µM]
O=C(O)C1CC=CCC1C(=O)Nc1ccc2c(c1)OCCO2 (stereo unspecified) | -2.6% | 4.5% | ? | -15.5% | 20µM* | -3.7%
CNc1ccc(C=C2c3ccccc3-c3ccccc32)cc1 | . | . | . | 9.6% | . | -11.3%
COc1ccc(N(C(=O)c2ccc(OC)c(OC)c2)S(=O)(=O)c2ccc(Cl)cc2)cc1 | -12.2% | -12.6% | -15.7% | 89.1µM* | -2.2% | 79.4µM*
Cc1ccc(CNC(=O)Cn2c(=O)n(-c3ccc(Cl)cc3)c(=O)c3c(C)c(C)sc32)cc1 | 0.2% | 12.3% | 7.6% | -1.4% | 25.2% | -4.6%
Cc1ccc(NC2=C(Cl)C(=O)c3ccccc3C2=O)cc1 | -1.2% | -6.1% | ? | 27.0% | -4.2%[57.1 µM] | -12.2%
O=C(Nc1ncc([N+](=O)[O-])s1)c1ccccc1Br | 1.8% | 3.6% | 50.1µM* | 28.2µM* | ? | ?
O=C1C(=O)C(c2cc(O)c(O)c(O)c2)Oc2cc(O)cc(O)c21 (stereo unspecified) | . | . | . | 1.41µM* | . | 1.26µM*
CS(=O)(=O)c1ccc(S(=O)CC(=O)OCc2ccccc2)c([N+](=O)[O-])c1 (stereo unspecified) | -3.4% | 1.5% | -3.8% | 20µM* | 5.9% | -5.0%
COc1ccc(N2Cc3ccccc3C2=O)cc1 | -17.2% | 181.4% | -23.3% | 9.8% | -0.8% | -5.0%
O=C(COC(=O)c1ccc([N+](=O)[O-])o1)NCCCc1ccccc1 | -0.7% | -14.0% | 89.1µM* | ? | . | -23.5%
Cn1c2c(c3cnc4cc(Cl)ccc4c31)CNCC2 | . | . | . | 16.0% | . | -13.7%
SMILES | GCN5L2 inh | GLS inhibitor | Pol eta inh | Pol iota inh | POLB inh | POLK inh
Cc1oc(-c2cccc(Cl)c2)nc1CN1CCC(C(=O)NC(C)C)CC1 | 0.0% | -0.3% | -16.1% | 89.1µM* | 14.6% | -19.6%
O=C(Cn1ncc2c(=O)oc3ccccc3c21)NCc1ccc(Cl)cc1 | 4.6% | -7.0% | 0.2% | -0.9% | 4.5% | -7.4%
COc1cc(/C=C(\C#N)c2nc3ccccc3[nH]2)cc(OC)c1O | -3.1% | 4.3% | ? | ? | ? | ?
Cc1ccc(O)c(CP(=O)(c2ccccc2)c2ccccc2)c1 | -4.6% | 4.3% | -19.6% | 27.2% | 30.4% | -1.5%
CC(=O)Nc1ccc2c3c(cccc13)C(=O)N(c1ccccc1)C2=O | 22.4µM* | -17.4% | -12.6% | -16.7% | 19.1% | 3.6%
CCc1nnc(N/N=C/c2cc(Br)c(O)cc2O)n1N | -2.9% | 25.6% | -13.3% | 8.91µM* | 0.3% | 1.5%
Cc1ccccc1Nc1nc(N)nc(COC(=O)c2ccc([N+](=O)[O-])o2)n1 | -4.1% | 1.6% | 89.1µM* | ? | . | -23.0%
Cc1ccc(CN2CCC(CO)(CC3CCCCO3)CC2)o1 (stereo unspecified) | 5.2% | 4.5% | -22.5% | 95.5% | 0.6% | -4.6%
O=C(C[n+]1ccccc1)c1ccc(Cl)cc1 | 7.4% | -3.6% | -3.8% | -21.9% | -14.0% | 0.8%
Cc1ccc2[nH]c(=O)c(CN(C(=O)c3cccc(Cl)c3)C(C)(C)C)cc2c1 | -7.6% | -4.9% | -6.0% | -11.3% | 2.7% | -8.8%
O=C(NC(Cc1ccccc1)C(=O)O)/C(=C/c1ccccc1)NC(=O)c1ccco1 (stereo unspecified) | -2.8% | ? | -10.1% | 15.5% | -0.8% | -1.8%
Oc1ccc(-c2csc(-c3ccccc3)n2)cc1O | -15.2% | ? | -19.8% | 70.8µM* | 7.94µM* | -32.6%
Cc1cc(/C=C(\C#N)c2nc3ccccc3[nH]2)c(C)n1C | -11.2% | -7.5% | ? | ? | 39.8µM* | -14.9%
CCN(CC)C(=O)c1c(-c2ccccc2)c(-c2ccccc2)nn(C)c1=O | -4.3% | 1.2% | -7.6% | 16.9% | 25.0% | 2.3%
CCOC(=O)c1ccc(CC(=O)c2oc3cc(O)ccc3c2C)o1 | -8.9% | 12.1% | -4.7% | 56.6% | 3.4% | -18.9%
Cc1ccc(NC2=CC(=O)C(=O)c3ccccc32)cc1 | 0.6% | 9.7% | 79.4µM* | 11.2µM* | ? | -6.9%
Cc1cccc(C)c1Nc1nnc(SC/C(O)=C(\C#N)c2nc3ccccc3[nH]2)s1 | -13.2% | 2.3% | 17.8µM* | -8.0% | ? | -16.3%
Cc1ccc(CNC(=O)CCCN2C(=O)COc3ccc(C)cc32)cc1 | -16.1% | -0.4% | -15.8% | 38.3% | ? | -5.6%[60.1 µM]
CC1(C)SC2C(N3C(=O)C(c4ccccc4)NC3(C)C)C(=O)N2C1C(=O)O (stereo unspecified) | 0.9% | 28.2µM* | . | . | . | 7.08µM*
O=C1c2ccccc2NC(c2cccc(F)c2)N1Cc1ccco1 (stereo unspecified) | -2.6% | -5.4% | -5.6% | 8.2% | 7.94µM* | -18.5%
O=C(O[C@H]1[C@H](Cc2ccccc2)NS(=O)(=O)[C@H]2C[C@@H]3C=C[C@]12O3)c1ccccc1Br | . | . | . | 14.6% | . | -3.1%
COc1ccc(-n2nc(C(=O)NCCc3ccc(Cl)cc3)c3c4ccccc4n(C)c3c2=O)cc1 | -0.6% | 0.0% | . | 14.9% | 42.7% | 8.1%

Assay outcomes as filed in PubChem BioAssay.
